Test results from the supplement of paper PMC11732987, “Enantioselective OTUD7B fragment discovery through chemoproteomics screening and high-throughput optimisation” (Communications Chemistry, 2025).

How the values were obtained:
Test in all cases: log2 ratio of Biotin-Ahx-Ub-VS probe labelling (fragment/DMSO); higher = less target engagement (more negative = stronger competition), active = hit call of the paper (q ≤ 0.05, log2 ratio ≤ -1)
Conditions in all cases: compound concentration: 200 uM; treatment time: 3 h
[1] = target: USP34 (UniProt Q70CQ2)
Outline: (§1)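 Using Biotin-Ahx-Ub-VS at 0.5 µM final for 1 h, DUBs were labelled in HEK293T lysate (495 µg per sample) that had first been treated in triplicate with fragment at 200 µM or vehicle for 3 h. NeutrAvidin enrichment, LysC and trypsin digestion and diaPASEF LC-MS/MS followed. Spectronaut label-free quantities were global-median-normalised. Values are average log2 fragment/vehicle ratios by unpaired t-test, using proteins with ≥2 unique peptides.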

[2] = target: T1, USP36 (UniProt Q9P275)
T1 sequence (whole entry): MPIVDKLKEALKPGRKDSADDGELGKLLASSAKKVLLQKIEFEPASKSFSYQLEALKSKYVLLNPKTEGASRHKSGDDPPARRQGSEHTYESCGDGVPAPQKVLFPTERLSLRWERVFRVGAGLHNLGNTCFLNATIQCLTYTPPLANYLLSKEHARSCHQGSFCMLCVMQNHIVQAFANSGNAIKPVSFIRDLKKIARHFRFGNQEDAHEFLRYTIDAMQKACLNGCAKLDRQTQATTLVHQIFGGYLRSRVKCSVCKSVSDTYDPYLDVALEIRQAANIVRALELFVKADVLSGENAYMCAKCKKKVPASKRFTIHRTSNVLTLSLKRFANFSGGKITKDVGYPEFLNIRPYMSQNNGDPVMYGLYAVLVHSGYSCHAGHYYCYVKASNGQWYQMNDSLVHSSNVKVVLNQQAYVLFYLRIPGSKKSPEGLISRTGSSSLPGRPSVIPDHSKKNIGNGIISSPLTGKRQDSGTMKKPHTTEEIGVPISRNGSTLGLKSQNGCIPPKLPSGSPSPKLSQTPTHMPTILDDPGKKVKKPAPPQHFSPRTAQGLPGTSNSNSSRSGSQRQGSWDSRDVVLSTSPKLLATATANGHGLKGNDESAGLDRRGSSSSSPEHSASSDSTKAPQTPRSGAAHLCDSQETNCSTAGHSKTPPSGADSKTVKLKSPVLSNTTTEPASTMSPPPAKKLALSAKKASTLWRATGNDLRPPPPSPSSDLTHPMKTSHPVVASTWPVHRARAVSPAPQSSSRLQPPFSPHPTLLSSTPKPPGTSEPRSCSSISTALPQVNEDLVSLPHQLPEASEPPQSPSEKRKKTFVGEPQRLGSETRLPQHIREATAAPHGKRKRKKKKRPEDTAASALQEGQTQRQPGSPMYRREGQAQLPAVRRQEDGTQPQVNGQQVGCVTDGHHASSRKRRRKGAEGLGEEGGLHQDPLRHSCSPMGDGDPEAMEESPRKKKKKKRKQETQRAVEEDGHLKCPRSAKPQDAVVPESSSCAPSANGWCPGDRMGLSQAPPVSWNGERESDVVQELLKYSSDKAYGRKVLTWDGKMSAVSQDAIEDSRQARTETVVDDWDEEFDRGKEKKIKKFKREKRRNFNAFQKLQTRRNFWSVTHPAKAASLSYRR
Outline: as §1

[3] = target: T2, USP38 (UniProt Q8NB14)
T2 sequence (whole entry): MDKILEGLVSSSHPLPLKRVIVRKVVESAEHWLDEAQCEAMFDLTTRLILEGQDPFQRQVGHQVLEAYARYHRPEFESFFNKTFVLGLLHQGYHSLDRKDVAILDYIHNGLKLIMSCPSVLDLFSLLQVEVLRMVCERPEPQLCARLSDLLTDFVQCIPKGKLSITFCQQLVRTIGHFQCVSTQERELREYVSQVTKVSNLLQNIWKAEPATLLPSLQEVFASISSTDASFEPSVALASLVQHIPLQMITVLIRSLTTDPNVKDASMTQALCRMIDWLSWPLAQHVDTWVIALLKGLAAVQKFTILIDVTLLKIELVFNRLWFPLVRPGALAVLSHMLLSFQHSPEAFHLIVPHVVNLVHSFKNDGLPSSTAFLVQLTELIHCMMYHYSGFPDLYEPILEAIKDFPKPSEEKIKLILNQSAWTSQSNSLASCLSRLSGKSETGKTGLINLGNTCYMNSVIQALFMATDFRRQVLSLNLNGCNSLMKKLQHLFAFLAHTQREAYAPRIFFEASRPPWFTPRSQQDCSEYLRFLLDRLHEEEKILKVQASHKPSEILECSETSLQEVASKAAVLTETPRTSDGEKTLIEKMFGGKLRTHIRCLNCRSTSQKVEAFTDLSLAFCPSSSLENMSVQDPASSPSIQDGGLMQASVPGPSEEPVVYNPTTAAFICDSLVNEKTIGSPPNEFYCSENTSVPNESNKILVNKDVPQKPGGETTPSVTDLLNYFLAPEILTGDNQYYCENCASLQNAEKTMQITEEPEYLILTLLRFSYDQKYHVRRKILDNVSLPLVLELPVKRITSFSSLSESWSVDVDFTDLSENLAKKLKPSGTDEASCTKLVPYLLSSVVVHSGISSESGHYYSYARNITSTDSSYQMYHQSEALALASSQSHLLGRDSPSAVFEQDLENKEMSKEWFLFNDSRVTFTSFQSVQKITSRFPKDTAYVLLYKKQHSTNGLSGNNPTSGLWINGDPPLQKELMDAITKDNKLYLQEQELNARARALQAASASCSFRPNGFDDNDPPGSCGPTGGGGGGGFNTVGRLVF
Outline: as §1

[4] = target: T3, USP39 (UniProt Q53GS9)
T3 sequence (whole entry): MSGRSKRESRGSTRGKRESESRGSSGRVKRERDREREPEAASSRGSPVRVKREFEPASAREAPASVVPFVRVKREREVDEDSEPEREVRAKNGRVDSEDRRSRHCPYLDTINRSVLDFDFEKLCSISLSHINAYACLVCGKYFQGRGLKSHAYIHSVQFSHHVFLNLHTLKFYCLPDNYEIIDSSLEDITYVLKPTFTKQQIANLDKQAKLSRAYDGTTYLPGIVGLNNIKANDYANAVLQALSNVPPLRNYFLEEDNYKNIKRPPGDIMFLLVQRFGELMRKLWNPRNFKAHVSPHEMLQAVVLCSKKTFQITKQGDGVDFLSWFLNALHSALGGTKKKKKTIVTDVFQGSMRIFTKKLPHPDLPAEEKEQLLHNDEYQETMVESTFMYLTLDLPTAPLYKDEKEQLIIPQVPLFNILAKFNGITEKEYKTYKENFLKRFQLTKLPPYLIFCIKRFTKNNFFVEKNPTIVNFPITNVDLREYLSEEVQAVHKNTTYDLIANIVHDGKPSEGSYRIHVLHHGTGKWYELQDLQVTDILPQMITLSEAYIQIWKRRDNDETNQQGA
Outline: as §1

[5] = target: T4, USP4 (UniProt Q13107)
T4 sequence (whole entry): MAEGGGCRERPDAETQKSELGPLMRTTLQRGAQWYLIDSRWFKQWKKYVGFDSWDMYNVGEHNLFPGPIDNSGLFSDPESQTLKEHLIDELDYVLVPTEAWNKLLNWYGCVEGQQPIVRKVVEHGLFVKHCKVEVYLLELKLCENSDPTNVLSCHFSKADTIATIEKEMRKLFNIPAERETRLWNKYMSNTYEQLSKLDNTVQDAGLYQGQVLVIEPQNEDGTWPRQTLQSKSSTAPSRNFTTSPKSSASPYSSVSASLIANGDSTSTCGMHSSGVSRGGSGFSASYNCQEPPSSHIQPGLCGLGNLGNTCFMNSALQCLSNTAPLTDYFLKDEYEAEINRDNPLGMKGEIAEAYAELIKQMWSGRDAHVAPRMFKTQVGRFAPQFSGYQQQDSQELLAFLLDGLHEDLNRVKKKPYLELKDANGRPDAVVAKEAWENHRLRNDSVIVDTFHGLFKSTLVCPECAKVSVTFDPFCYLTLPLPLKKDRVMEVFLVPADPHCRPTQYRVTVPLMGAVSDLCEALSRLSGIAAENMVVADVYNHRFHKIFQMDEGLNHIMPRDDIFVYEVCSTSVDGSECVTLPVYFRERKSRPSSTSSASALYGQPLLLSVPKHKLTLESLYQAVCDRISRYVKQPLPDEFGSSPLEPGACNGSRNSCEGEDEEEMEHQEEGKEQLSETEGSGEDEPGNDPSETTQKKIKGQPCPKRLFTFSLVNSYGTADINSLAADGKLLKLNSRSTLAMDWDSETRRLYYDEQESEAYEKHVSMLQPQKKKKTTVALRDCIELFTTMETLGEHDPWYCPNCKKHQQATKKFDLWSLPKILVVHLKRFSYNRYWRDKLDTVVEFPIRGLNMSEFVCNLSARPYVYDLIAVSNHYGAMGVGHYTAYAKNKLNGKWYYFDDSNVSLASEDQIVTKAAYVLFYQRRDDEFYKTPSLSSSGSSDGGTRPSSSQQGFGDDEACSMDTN
Outline: as §1

Measured: log2 ratio of Biotin-Ahx-Ub-VS probe labelling

USP34, sequence (Q70CQ2 whole entry, the tested form may be a part): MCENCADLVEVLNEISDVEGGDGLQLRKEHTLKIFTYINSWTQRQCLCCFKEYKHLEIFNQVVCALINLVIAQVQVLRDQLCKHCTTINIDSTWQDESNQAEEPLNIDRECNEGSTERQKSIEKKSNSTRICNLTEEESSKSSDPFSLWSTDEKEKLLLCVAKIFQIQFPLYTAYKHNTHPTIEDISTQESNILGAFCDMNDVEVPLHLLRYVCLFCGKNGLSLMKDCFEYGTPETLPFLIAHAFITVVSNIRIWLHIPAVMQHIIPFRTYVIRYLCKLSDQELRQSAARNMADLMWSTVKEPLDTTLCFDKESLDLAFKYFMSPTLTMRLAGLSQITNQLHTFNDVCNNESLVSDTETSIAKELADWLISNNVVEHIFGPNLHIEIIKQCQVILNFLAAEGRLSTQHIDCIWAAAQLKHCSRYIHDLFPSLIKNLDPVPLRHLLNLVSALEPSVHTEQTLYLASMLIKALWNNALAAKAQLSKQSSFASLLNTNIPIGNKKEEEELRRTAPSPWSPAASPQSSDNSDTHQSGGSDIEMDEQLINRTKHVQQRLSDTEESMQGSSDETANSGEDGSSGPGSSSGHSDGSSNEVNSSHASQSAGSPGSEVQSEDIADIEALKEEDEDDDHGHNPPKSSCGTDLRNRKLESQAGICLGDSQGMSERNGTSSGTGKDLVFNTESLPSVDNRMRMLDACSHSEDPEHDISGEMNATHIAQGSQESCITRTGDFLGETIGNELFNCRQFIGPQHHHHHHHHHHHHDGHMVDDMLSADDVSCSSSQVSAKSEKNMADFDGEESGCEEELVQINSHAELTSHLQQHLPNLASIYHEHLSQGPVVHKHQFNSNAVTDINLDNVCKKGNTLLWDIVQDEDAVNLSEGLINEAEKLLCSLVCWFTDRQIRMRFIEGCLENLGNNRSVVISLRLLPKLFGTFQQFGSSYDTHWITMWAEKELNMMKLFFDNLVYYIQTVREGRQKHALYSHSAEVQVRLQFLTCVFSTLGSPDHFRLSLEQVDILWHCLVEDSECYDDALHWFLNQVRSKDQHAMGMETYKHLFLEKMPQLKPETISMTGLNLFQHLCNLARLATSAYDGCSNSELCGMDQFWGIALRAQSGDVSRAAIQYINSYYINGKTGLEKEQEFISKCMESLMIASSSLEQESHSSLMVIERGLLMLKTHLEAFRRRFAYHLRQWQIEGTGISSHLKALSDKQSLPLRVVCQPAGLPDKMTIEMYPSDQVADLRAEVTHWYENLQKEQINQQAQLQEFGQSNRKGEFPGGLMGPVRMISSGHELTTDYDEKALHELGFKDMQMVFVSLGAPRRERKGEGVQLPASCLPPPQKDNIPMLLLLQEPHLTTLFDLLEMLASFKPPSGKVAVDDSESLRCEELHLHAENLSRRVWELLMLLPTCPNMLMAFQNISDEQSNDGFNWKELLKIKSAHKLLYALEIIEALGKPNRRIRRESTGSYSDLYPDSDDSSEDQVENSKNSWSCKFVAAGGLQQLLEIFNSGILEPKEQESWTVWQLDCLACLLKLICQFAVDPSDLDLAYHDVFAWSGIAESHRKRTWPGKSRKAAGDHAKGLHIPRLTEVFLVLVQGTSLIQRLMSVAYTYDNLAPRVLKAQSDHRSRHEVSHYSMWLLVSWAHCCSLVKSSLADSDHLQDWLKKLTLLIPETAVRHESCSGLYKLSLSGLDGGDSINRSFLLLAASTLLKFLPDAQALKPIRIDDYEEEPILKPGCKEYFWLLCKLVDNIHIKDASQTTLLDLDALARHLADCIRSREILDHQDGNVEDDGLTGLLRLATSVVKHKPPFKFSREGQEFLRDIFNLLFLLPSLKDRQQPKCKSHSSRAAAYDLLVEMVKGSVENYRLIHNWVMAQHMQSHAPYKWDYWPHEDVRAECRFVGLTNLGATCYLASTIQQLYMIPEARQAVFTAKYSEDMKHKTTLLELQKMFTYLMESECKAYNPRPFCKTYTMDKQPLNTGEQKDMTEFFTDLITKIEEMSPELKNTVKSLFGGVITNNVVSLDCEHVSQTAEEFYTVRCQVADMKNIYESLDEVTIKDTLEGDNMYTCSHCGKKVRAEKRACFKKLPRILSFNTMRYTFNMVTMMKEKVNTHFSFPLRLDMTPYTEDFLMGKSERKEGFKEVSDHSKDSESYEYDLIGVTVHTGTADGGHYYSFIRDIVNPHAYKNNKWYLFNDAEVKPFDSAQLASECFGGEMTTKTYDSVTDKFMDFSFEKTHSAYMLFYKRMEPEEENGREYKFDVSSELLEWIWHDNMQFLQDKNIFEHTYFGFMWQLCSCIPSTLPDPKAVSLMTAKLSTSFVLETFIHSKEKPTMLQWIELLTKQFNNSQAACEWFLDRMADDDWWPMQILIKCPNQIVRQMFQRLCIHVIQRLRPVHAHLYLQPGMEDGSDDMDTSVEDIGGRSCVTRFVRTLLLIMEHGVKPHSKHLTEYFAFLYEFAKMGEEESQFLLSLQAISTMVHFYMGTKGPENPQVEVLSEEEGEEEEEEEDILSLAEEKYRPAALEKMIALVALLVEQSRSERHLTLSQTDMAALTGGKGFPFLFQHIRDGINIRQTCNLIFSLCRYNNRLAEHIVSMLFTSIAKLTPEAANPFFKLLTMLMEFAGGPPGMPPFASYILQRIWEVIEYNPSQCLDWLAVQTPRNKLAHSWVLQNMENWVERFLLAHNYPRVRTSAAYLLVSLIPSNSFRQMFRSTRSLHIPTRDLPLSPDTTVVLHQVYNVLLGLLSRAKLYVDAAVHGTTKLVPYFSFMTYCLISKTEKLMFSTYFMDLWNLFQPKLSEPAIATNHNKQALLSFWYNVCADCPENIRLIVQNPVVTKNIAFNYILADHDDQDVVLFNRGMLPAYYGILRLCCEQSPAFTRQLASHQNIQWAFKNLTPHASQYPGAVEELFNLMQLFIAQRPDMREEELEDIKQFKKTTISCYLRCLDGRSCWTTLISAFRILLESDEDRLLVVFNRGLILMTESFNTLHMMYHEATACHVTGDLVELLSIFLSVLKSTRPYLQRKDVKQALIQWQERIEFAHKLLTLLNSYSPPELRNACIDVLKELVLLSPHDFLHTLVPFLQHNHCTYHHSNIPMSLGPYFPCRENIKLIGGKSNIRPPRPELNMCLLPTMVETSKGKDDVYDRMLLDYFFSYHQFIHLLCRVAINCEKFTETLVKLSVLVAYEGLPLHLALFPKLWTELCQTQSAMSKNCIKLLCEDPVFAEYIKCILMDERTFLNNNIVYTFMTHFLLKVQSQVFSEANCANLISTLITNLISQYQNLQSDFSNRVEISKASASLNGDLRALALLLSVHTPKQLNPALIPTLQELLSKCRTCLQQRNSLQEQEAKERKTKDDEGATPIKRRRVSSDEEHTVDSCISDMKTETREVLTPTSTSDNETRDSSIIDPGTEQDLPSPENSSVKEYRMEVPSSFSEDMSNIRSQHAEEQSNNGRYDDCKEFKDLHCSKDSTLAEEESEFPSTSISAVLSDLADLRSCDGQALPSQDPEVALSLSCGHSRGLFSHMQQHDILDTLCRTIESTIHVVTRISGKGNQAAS

CC1Cc2ccccc2N1C(=O)CCl (stereo not given)
inactive: [1] -0.159 | [2] 0.0162 | [3] -0.00784 | [4] -0.0124 | [5] -0.603
